From ChEMBL document CHEMBL1961873, “Compounds: GSK PKIS; Assays: Nanosyn kinase panel” (2012)

How the values were obtained:
[1] = target: Sphingosine kinase 1 (Homo sapiens) (UniProt Q9NYA1); details: at 1 µM;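 further: mean SPHK1 inhibition value reported from the GSK PKIS kinase panel screen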
[2] = target: T1, Sphingosine kinase 2 (Homo sapiens) (UniProt Q9NRA0); details: at 0.1 µM
T1 sequence (whole entry): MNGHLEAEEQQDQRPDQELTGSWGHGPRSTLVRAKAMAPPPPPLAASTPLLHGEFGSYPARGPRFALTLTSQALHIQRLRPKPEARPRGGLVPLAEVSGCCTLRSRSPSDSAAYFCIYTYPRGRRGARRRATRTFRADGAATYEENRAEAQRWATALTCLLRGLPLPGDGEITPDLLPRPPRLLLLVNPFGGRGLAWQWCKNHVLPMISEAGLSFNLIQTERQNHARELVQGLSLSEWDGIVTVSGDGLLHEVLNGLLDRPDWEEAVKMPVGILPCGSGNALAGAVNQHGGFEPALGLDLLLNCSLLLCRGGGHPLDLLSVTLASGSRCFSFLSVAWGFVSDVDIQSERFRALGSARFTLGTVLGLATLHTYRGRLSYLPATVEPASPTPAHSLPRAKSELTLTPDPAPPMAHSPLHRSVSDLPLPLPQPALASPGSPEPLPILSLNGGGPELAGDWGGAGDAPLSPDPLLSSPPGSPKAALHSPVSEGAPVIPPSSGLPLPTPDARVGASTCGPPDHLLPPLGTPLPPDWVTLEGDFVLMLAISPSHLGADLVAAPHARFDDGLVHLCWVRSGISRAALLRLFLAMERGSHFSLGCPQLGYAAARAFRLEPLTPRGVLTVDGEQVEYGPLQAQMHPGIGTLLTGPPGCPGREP

[3] = target: T1, Sphingosine kinase 2 (Homo sapiens); details: at 1 µM
[4] = target: Casein kinase II subunit alpha (Homo sapiens) (UniProt P68400); details: at 0.1 µM
[5] = target: Casein kinase II subunit alpha (Homo sapiens) (UniProt P68400); details: at 1 µM
[6] = target: T2, Inhibitor of nuclear factor kappa-B kinase subunit alpha (Homo sapiens) (UniProt O15111); details: at 0.1 µM
T2 sequence (whole entry): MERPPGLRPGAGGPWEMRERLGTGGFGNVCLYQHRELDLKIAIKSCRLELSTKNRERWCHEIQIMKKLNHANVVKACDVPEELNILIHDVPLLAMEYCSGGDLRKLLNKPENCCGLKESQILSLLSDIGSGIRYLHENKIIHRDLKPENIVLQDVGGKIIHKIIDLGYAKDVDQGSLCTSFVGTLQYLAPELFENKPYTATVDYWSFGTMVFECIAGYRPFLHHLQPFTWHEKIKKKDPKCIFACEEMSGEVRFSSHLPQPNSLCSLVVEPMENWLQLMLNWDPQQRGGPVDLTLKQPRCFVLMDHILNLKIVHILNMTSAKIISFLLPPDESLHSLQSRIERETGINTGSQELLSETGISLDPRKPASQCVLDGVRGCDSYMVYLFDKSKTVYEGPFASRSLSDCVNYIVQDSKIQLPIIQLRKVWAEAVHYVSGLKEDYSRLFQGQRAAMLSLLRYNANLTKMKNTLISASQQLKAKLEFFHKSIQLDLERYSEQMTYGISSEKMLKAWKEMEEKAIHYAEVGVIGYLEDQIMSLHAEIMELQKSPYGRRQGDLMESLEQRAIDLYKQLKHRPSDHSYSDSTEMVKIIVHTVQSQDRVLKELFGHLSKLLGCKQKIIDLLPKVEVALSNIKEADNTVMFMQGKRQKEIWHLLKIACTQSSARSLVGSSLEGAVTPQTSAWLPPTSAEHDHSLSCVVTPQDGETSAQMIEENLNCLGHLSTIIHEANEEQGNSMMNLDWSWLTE

[7] = target: T2, Inhibitor of nuclear factor kappa-B kinase subunit alpha (Homo sapiens); details: at 1 µM
[8] = target: T3, Inhibitor of nuclear factor kappa-B kinase subunit beta (Homo sapiens) (UniProt O14920); details: at 0.1 µM
T3 sequence (whole entry): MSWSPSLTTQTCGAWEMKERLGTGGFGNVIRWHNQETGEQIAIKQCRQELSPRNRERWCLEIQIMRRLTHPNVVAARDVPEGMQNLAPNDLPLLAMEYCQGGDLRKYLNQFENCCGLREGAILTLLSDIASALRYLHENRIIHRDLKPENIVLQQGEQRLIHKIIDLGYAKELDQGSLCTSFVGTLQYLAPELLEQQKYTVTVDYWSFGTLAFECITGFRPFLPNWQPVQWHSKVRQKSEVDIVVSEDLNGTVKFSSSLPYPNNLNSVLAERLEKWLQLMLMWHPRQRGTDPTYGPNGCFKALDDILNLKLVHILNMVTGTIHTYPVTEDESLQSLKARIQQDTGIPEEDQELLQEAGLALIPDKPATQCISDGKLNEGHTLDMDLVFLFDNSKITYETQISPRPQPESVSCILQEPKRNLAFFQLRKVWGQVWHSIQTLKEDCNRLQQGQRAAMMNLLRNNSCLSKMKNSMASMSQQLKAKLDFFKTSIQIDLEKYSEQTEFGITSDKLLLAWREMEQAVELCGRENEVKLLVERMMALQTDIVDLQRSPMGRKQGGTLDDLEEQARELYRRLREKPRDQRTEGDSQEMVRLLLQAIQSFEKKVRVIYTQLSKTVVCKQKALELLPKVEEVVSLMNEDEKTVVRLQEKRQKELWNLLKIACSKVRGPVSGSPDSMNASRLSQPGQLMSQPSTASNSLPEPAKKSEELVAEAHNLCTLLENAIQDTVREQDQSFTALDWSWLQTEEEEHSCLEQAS

[9] = target: T3, Inhibitor of nuclear factor kappa-B kinase subunit beta (Homo sapiens); details: at 1 µM
[10] = target: T4, Inhibitor of nuclear factor kappa-B kinase subunit epsilon (Homo sapiens) (UniProt Q14164); details: at 0.1 µM
T4 sequence (whole entry): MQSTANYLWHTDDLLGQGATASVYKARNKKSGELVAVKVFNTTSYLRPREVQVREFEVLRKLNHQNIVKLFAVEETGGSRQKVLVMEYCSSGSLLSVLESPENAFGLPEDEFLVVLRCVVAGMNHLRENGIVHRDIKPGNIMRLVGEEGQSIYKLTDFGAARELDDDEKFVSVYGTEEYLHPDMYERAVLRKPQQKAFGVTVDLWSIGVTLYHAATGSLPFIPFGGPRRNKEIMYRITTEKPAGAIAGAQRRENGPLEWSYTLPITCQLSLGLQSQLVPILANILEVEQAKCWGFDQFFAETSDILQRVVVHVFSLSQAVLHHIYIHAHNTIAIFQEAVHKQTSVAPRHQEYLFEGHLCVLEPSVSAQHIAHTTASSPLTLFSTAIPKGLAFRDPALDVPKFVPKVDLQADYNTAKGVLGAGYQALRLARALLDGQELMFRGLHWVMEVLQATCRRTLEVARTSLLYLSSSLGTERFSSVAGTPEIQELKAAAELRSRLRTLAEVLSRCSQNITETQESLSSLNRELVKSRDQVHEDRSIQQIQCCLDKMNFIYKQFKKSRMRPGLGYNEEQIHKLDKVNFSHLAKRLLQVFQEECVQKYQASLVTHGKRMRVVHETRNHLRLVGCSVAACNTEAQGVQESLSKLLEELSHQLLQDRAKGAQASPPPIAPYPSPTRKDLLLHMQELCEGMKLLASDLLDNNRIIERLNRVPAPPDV

[11] = target: T4, Inhibitor of nuclear factor kappa-B kinase subunit epsilon (Homo sapiens); details: at 1 µM
[12] = target: T5, Serine/threonine-protein kinase Nek1 (Homo sapiens) (UniProt Q96PY6); details: at 0.1 µM
T5 sequence (whole entry): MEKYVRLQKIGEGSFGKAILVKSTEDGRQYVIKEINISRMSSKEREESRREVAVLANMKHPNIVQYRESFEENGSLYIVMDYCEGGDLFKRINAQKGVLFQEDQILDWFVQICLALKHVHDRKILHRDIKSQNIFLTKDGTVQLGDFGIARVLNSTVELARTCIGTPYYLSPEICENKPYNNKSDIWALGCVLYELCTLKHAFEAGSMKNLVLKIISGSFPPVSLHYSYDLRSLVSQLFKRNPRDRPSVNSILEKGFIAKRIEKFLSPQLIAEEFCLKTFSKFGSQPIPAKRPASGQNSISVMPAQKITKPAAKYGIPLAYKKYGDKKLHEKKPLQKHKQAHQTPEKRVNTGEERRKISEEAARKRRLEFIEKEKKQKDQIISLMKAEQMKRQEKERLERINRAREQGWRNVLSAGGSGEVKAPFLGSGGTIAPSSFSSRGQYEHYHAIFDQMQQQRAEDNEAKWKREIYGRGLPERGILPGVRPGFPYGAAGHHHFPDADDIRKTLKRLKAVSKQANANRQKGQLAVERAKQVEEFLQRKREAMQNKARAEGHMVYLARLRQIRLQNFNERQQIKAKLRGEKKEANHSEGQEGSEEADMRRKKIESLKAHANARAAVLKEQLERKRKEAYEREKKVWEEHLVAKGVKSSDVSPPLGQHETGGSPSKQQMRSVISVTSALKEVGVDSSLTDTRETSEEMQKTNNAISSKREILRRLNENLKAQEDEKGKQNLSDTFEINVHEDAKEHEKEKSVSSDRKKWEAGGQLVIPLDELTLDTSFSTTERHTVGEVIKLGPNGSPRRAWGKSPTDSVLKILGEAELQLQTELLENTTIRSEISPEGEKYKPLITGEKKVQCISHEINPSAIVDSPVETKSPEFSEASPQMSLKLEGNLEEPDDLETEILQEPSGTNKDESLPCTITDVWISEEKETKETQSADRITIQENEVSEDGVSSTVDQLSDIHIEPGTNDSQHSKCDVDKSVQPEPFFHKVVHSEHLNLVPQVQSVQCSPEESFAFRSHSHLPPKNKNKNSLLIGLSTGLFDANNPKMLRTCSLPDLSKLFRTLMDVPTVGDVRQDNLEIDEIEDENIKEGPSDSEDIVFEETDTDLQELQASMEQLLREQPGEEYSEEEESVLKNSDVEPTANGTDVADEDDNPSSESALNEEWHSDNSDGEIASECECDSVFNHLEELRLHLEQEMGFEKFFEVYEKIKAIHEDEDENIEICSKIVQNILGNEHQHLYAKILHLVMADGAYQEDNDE

[13] = target: T5, Serine/threonine-protein kinase Nek1 (Homo sapiens); details: at 1 µM
[14] = target: T6, Serine/threonine-protein kinase Nek2 (Homo sapiens) (UniProt P51955); details: at 0.1 µM
T6 sequence (whole entry): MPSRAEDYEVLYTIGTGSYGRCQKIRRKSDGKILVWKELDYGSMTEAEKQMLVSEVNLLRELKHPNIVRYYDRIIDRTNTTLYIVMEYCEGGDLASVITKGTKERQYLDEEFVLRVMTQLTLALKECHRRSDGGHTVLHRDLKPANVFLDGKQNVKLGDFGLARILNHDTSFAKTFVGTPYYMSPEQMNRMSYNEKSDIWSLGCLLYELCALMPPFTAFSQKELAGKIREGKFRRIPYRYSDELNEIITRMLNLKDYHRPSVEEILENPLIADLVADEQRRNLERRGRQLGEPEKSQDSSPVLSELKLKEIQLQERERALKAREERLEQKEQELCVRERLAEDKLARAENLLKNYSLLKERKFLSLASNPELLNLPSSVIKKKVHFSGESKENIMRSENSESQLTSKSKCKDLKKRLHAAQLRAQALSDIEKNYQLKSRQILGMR

[15] = target: T6, Serine/threonine-protein kinase Nek2 (Homo sapiens); details: at 1 µM
[16] = target: Serine/threonine-protein kinase Nek6 (Homo sapiens) (UniProt Q9HC98); details: at 0.1 µM
[17] = target: Serine/threonine-protein kinase Nek6 (Homo sapiens) (UniProt Q9HC98); details: at 1 µM
[18] = target: Serine/threonine-protein kinase Nek7 (Homo sapiens) (UniProt Q8TDX7); details: at 0.1 µM
[19] = target: Serine/threonine-protein kinase Nek7 (Homo sapiens) (UniProt Q8TDX7); details: at 1 µM
[20] = target: T7, Serine/threonine-protein kinase Nek9 (Homo sapiens) (UniProt Q8TD19); details: at 0.1 µM;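 further: reported value is the mean percent inhibition of NEK9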
T7 sequence (whole entry): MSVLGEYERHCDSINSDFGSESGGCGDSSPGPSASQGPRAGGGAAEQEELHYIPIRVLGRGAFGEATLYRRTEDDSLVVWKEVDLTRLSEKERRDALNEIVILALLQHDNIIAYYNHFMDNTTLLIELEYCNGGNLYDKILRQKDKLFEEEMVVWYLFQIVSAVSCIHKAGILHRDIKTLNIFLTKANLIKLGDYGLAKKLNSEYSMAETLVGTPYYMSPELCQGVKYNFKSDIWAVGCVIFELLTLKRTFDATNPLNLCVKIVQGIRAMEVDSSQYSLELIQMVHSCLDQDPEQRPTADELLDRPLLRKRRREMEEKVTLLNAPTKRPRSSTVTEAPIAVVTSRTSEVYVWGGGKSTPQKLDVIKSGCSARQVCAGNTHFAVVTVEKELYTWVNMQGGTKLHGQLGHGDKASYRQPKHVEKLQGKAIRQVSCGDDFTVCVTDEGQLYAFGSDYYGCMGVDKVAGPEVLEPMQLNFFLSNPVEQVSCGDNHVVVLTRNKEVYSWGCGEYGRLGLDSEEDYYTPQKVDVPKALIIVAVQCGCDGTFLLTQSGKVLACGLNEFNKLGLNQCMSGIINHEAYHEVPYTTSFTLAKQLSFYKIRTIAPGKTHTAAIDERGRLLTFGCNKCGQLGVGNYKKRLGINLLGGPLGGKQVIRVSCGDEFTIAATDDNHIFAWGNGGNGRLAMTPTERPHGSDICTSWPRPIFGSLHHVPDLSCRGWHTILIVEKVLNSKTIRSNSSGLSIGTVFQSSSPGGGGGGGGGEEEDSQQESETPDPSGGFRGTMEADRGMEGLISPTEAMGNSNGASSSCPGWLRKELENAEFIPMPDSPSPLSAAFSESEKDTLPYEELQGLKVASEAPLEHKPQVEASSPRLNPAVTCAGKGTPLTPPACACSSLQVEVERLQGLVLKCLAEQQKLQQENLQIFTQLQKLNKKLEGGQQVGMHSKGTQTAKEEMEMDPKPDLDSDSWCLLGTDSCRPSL

Sequence of Serine/threonine-protein kinase Nek7 (Homo sapiens) (Q8TDX7 whole entry, looked up): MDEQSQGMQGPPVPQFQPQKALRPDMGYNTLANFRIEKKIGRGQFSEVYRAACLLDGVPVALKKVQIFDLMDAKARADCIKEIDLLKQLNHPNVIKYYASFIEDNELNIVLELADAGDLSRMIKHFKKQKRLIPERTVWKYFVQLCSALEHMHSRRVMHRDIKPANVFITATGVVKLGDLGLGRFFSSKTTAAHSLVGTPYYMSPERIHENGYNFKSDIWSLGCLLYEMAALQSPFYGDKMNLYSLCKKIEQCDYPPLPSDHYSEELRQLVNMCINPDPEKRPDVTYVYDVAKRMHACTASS
Sequence of Serine/threonine-protein kinase Nek6 (Homo sapiens) (Q9HC98 whole entry): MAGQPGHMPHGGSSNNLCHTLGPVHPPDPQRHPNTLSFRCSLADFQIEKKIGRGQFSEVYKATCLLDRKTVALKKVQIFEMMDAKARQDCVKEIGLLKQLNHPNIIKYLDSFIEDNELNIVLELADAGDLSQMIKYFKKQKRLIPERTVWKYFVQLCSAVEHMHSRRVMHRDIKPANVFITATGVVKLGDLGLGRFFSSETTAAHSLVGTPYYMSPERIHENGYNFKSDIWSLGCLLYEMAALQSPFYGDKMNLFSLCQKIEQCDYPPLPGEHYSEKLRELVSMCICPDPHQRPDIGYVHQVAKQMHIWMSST
Sequence of Casein kinase II subunit alpha (Homo sapiens) (P68400 whole entry, looked up): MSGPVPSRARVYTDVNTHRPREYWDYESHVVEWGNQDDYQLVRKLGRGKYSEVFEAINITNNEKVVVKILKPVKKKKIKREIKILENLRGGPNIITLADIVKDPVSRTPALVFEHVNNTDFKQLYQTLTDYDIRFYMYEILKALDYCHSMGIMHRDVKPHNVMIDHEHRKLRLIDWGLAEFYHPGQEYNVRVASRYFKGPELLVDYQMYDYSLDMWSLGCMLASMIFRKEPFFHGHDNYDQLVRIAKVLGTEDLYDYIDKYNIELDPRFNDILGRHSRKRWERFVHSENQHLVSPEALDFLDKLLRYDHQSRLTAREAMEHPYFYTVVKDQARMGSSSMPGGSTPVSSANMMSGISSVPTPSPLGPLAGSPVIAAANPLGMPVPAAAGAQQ
Sequence of Sphingosine kinase 1 (Homo sapiens) (Q9NYA1 whole entry): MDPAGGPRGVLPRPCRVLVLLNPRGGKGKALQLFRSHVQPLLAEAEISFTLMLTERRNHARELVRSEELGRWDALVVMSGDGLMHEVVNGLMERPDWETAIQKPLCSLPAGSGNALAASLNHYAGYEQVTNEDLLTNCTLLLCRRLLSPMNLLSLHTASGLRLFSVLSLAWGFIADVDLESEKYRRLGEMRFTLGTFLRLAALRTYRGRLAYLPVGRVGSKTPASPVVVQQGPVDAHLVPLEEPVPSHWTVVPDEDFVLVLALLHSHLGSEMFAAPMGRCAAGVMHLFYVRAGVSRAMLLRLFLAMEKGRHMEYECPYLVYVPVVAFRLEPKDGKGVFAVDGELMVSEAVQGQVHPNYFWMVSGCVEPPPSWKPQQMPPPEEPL

Row | SMILES | inhibition [1] [%] | inhibition [2] [%] | inhibition [3] [%] | inhibition [4] [%] | inhibition [5] [%] | inhibition [6] [%] | inhibition [7] [%] | inhibition [8] [%] | inhibition [9] [%] | inhibition [10] [%] | inhibition [11] [%] | inhibition [12] [%] | inhibition [13] [%] | inhibition [14] [%] | inhibition [15] [%] | inhibition [16] [%] | inhibition [17] [%] | inhibition [18] [%] | inhibition [19] [%] | inhibition [20] [%]
1 | c1ccc(-c2n[nH]cc2-c2ccnc(-c3ccc(OCCN4CCOCC4)cc3)c2)nc1 | -1.7 | 0.79 | -2.14 | -3.28 | -4.72 | -2.42 | -8.48 | -4.16 | -6.86 | -5.44 | -6.6 | 1.71 | -2.23 | -2.95 | -2.74 | -1.49 | -2.27 | -5.33 | -3.67 | 
2 | COc1cc(C)c(N(C)C(=O)CN(C)C)cc1Nc1nc(Nc2cccc(F)c2C(N)=O)c2cc[nH]c2n1 | -0.02 | 0.91 | -0.35 | 0.17 | 4.3 | 3.63 | 1.85 | 2.96 | -0.54 | 1.26 | 0.91 | 1.9 | 1.66 | 3.24 | 3.64 | 1.26 | -1.46 | 3.13 | 2.22 | 5.24
